PubChem BioAssay (NCATS)
Records with an inconclusive call do not appear. Where a call stands in place of a potency, no number is given. Calls of active or inactive are those of the source. Calls follow the shape of the dose curve; as a rule, active = well fitted cell-killing curve with a large enough effect; inconclusive = small, poorly fitted or top-dose-only effect, or effect the other way; inactive = no such curve, though single readings can be large or run the other way.

Assays:
[1] = Viability qHTS for spleen associated tyrosine kinase inhibitor (SYKi) naive MV4-11 cells (AID 1963823); also: nearly all actives have a fitted effect of over 40% in size
Outline: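 Cells: MV4-11, SYK inhibitor naive, 500 per well. Treatment: library compounds, 72 hr, 37 C, 5% CO2. Read-out: CellTiter-Glo luminescence after 10 min RT.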

[2] = Viability qHTS for spleen associated tyrosine kinase inhibitor (SYKi) drug resistant MV4-11 cells (AID 1963824); also: nearly all actives have a fitted effect of over 35% in size
Outline: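 SYK inhibitor-resistant MV4-11 AML cells, 500 per well, added to predispensed compounds and incubated 72 hr at 37 C, 5% CO2. Viability measured by CellTiter-Glo luminescence after 10 min at room temperature.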
Potency is read from the fitted curve at half-maximal effect.

Q: With `COc1cc2ncnc(Nc3ccc(O)cc3)c2cc1OC` as the compound, how does the Potency [1] read?
A: 3.26 µM (active)

Q: What about the Potency [2] of the same compound?
A: 7.31 µM (active)

Q: Which Potency [1] does the source give for `COC(=O)c1cc(OC)cc(OC)c1C(=O)c1c(OC)cc2c(c1O)C1CCCC(C)(O2)O1` (configuration not stated) here?
A: inactive

Q: What about the Potency [2] of the same compound?
A: 7.09 µM (active)

Q: For `CC12CC(c3ccoc3)OC(=O)C1CCC1(C)C2CCC(O)C1(C)O` (configuration not stated), which Potency [1] is on record?
A: inactive

Q: And the Potency [2]?
A: inactive

Q: With `O=C(CO)[C@@H](O)[C@H](O[C@@H]1O[C@H](CO)[C@H](O)[C@H](O)[C@H]1O)[C@H](O)CO` as the compound, how does the Potency [1] read?
A: inactive

Q: What about the Potency [2] of the same compound?
A: inactive

Q: With `COC(=O)C1=CO[C@@H](O[C@@H]2O[C@H](CO)[C@@H](O)[C@H](O)[C@H]2O)[C@@H]2[C@@](C)(O)[C@@H](O)C[C@]12O` as the compound, how does the Potency [1] read?
A: inactive

Q: And the Potency [2]?
A: inactive

Q: For `C[C@@H]1CC[C@]2(C(=O)O)CC[C@]3(C)C(=CCC4[C@@]5(C)C[C@@H](O)[C@@H](O)C(C)(C)C5CC[C@]43C)C2[C@]1(C)O` (some centres not stated), which Potency [1] is on record?
A: inactive

Q: What about the Potency [2] of the same compound?
A: 3.55 µM (active)

Q: Which Potency [1] does the source give for `COC(=O)C1=CO[C@@H](O[C@@H]2O[C@H](CO)[C@@H](O)[C@H](O)[C@H]2O)[C@H]2[C@@H]1C=C[C@@]21C=C([C@H](C)O)C(=O)O1` here?
A: inactive

Q: And the Potency [2]?
A: inactive

Q: For `CCOC(=O)Nc1cc(-c2ccc(C)c(NS(C)(=O)=O)c2)nn2c(C)nnc12`, which Potency [1] is on record?
A: 0.651 µM (active)

Q: What about the Potency [2] of the same compound?
A: 0.651 µM (active)

Q: With `COc1cc(O)cc(C)c1C(=O)OC1C(CO)OC(n2ccc(=O)[nH]c2=O)C1OC(C)=O` (configuration not stated) as the compound, how does the Potency [1] read?
A: 5.63 µM (active)

Q: And the Potency [2]?
A: inactive

Q: For `CCC1=C(C)C(=O)C(C)CC12C(=O)CCC2C(=O)O` (configuration not stated), which Potency [1] is on record?
A: inactive

Q: What about the Potency [2] of the same compound?
A: inactive

Q: Which results are given for `CC(C)C(CO)Nc1nc(Nc2cc(N)cc(Cl)c2)c2ncn(C(C)C)c2n1` (configuration not stated)?
A: Potency [1]: 0.517 µM (active); Potency [2]: 0.82 µM (active)
